Test results: PubChem BioAssay (NCI)
About 83,000 compounds went through this panel and 20% of them were active in at least one assay; those are over-represented in the sample as a whole.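 Testing used 96-well plates and a 48-hour single-concentration exposure. Example: -40 means 40% of the starting cells died.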 Active and inactive are the calls of the source. How the source made its calls: active means growth percent below 10; inactive means the rest.

System: MDA-MB-468 breast
Test: NCI-60 one-dose screen, 48 h (100 = growth as untreated, 0 = no growth, -100 = all killed)
Details: 10 µM unless noted

Compound	growth
CC(C)(C)OC(=O)CN1CCc2c(sc3ncnc(N/N=C/c4ccccc4Br)c23)C1	88.5% (inactive)
Cc1ccc(NC(=O)c2ccc(CN3CCN(C)CC3)c(I)c2)cc1Oc1ccc(-c2[nH]nc3ncnc(N)c23)cc1	105% (inactive)
O=C(CSSCC(=O)c1ccc(Cl)cc1)c1ccc(Cl)cc1	74.8% (inactive)
CC[C@H](C)[C@H]1NC(=O)[C@@H]([C@H](O)C(C)C)NC(=O)[C@@H](C)N(C)C(=O)[C@H](C)N(C)C(=O)[C@H](CC(C)C)NC(=O)[C@H](CC(C)C)N(C)C(=O)[C@H](C)N(C)C1=O	-5.6% (active)
